According to PubChem BioAssay (Tox21):
Inconclusive results are not listed. Active and inactive are the calls of the source. Calls come from the whole dose curve.

Each compound was assayed against Beta-2 adrenergic receptor (Homo sapiens) (UniProt P07550) (assay: Adrenergic beta2 receptor (ADRB2) small molecule agonists, cell-based qHTS assay (AID 1963593)). Conditions: CHO-ADRB2 cells, cAMP HTRF, 30 min; series mostly up to 92.4 µM; activation: at the top concentration.
Text: National Center for Advancing Translational Sciences [NCATS]
Division of Preclinical Innovation [DPI]
U.S. Environmental Protection Agency [EPA]
National Institutes of Environmental Health Sciences [NIEHS]
National Toxicology Program [NTP]
U.S. Food and Drug Administration [FDA]
Beta adrenergic receptors (Beta-ARs) belong to the G-protein coupled receptor (GPCR) superfamily, includes three subtypes - beta1, beta2, and beta3. Beta1-AR is the predominant receptor subtype expressed in the heart, and beta2-AR is expressed in the kidney, lung, blood vessel and in the heart, and beta3 is found in the adipocytes. Beta1 and 2 ARs couple to Gs protein and elevate cyclic adenosine mono phosphate (cAMP), which activates protein kinase A and leads to the downstream signaling responsible for the physiological actions. Beta-AR agonists or antagonists are the most prescribed therapeutic agents for heart failure and asthma, and these were one of the first target receptors for the rational drug design. Tox21 10K compound library was screened using the cAMP-Gs dynamic assay (Cisbio Bioassays, Shelton, CT) to identify agonists/antagonists of the Gs-coupled human adrenergic, beta2 receptor (ADRB2) in the CHO-ADRB2 cell line (Codex BioSolutions, Inc. Gaithersburg, MD), which stably over-expresses ADRB2. The principle of cAMP-Gs dynamic assay is based on HTRF technology, which facilitates the fluorescence resonance energy transfer (FRET) between donor Europium cryptate and acceptor d2-labeled cAMP. The cAMP generated within cells competes with the red acceptor, d2-labled cAMP, for binding to the monoclonal anti-cAMP-cryptate (Europium donor). An increase in intracellular cAMP leads to the disruption of FRET signal, and the signal is inversely proportional to the cAMP concentration. Isoproterenol HCl (Sigma-Aldrich, St. Louis, MO) was used as a positive control in the screening.
Tox21 Assay Protocol Summary:
CHO-ADRB2 cells were dispensed at 1,000/well in 4uL assay medium into white/solid 1536-well plates (Greiner Bio-One North America Inc., Monroe, NC) using a Multidrop Combi dispenser (ThermoFisher Scientific, Waltham, MA). The assay plates were incubated at 37C and 5% CO2 for an overnight (18-20hr). Then positive control and test compounds dissolved in DMSO were transferred to the assay plates at 23nL using a Pintool station (Wako, San Diego, CA). Following the compound and positive control transfer, 1uL stimulation mix containing 100uM IBMX and 25uM Ro-20-1724 was added to each well of the assay plates using BioRAPTR Flying Reagent Dispenser (FRD, Beckman Coulter, Brea, CA). The assay plates were incubated at room temperature for 0.5hr. Then 2.5ul each d2-labled cAMP and anti-cAMP-cryptate solutions were added separately to each well of the assay plates using an FRD and the assay plates were incubated at room temperature for 1hr.
% is set by controls: 0 for no effect and ±100 for the full control effect.

Chain of Beta-2 adrenergic receptor (Homo sapiens) (P07550 whole entry, looked up): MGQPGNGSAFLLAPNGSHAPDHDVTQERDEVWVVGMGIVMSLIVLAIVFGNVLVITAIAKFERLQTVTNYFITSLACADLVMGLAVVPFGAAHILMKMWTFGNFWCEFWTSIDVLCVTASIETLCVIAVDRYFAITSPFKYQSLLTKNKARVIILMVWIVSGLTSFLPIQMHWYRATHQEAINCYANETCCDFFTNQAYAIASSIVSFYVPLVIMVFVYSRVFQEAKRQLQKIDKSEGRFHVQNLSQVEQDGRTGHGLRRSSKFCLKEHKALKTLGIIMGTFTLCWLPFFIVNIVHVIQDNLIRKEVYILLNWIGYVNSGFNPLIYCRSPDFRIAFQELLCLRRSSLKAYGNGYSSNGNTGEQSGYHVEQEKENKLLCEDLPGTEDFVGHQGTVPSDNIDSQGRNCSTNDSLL

Question: For `Nc1ccc(S(=O)(=O)Nc2nccs2)cc1`, which Potency is on record?
Answer: inactive

Question: For `C=Cc1cccc(C)c1`, which “activation” value is on record?
Answer: 6.92% (inactive)

Question: For `Cc1cc(CC(=O)O)n(C)c1C(=O)c1ccc(Cl)cc1`, which “activation” value is on record?
Answer: -17.8% [at 42.5 µM] (inactive)

Question: Which “activation” value does the source give for `O=C(O)CN(CC(=O)O)CC(=O)O` here?
Answer: 6.95% (inactive)

Question: With `CCCCCCC(=O)O` as the compound, how does the “activation” value read?
Answer: 12.7% (inactive)

Question: How did the Potency turn out when `CN(C)CCN(Cc1cccs1)c1ccccn1` was run?
Answer: inactive

Question: How did the Potency turn out when `COC(=O)C1CCC(C(=O)OC)CC1` (stereo not given) was run?
Answer: inactive

Question: Which “activation” value does the source give for `OCc1ccc(Cl)cc1Cl` here?
Answer: -20.1% (inactive)

Question: Which “activation” value does the source give for `COCCCN` here?
Answer: 25.7% (inactive)

Question: With `CCCC[P+](CCCC)(CCCC)CCCC` as the compound, how does the Potency read?
Answer: inactive

Question: For `Brc1ccc(Oc2ccc(Br)cc2)cc1`, which “activation” value is on record?
Answer: 14.1% (inactive)

Question: Which “activation” value does the source give for `CN(C)C` here?
Answer: -3.25% (inactive)

Question: `COc1cc(OC)c(C(=O)CCCN2CCCC2)c(OC)c1` was tested. Which “activation” value did it give?
Answer: -1.69% [at 42.5 µM] (inactive)

Question: Which Potency does the source give for `CC(C)=CCC/C(C)=C\CO` here?
Answer: inactive

Question: `C=CC(C)(CCC=C(C)C)OC(C)=O` (stereo not given) was tested. Which “activation” value did it give?
Answer: 12.7% (inactive)

Question: Which “activation” value does the source give for `C[C@]12C=CC(=O)C=C1CC[C@@H]1[C@@H]2[C@@H](O)C[C@@]2(C)[C@H]1CC[C@]2(O)C(=O)CO` here?
Answer: -26.4% (inactive)

Question: With `CCn1c2ccccc2c2cc(N)ccc21` as the compound, how does the “activation” value read?
Answer: -24.1% (inactive)

Question: Which “activation” value does the source give for `CCc1cccc2c3c([nH]c12)C(CC)(CC(=O)O)OCC3` (stereo not given) here?
Answer: -0.0911% [at 42.5 µM] (inactive)

Question: Which “activation” value does the source give for `CC(=O)OC/C=C(\C)CCC=C(C)C` here?
Answer: 21.6% (inactive)

Question: For `O=C(O)/C=C\C(=O)O`, which “activation” value is on record?
Answer: -18.6% (inactive)

Question: How did the Potency turn out when `O=C1NS(=O)(=O)c2ccccc21` was run?
Answer: inactive

Question: For `Nc1ccc(C(=O)O)cc1`, which Potency is on record?
Answer: inactive

Question: With `Cc1cccc2ccccc12` as the compound, how does the Potency read?
Answer: inactive

Question: How did the Potency turn out when `CCOC(=O)C(C)(C)Oc1ccc(Cl)cc1` was run?
Answer: inactive

Question: How did the Potency turn out when `CC[N+](CC)(CC(=O)Nc1c(C)cccc1C)Cc1ccccc1` was run?
Answer: inactive

Question: How did the Potency turn out when `O=C(O)C1=NN(c2ccc(S(=O)(=O)O)cc2)C(=O)C1` was run?
Answer: inactive

Question: Which Potency does the source give for `CN(C)C=O` here?
Answer: inactive

Question: Which “activation” value does the source give for `CCCCOCCOCCO` here?
Answer: 23.1% (inactive)

Question: How did the “activation” value turn out when `CC(=O)Oc1c(C)c(C)c2c(c1C)CC[C@@](C)(CCC[C@H](C)CCC[C@H](C)CCCC(C)C)O2` was run?
Answer: 15.7% (inactive)

Question: How did the Potency turn out when `O=C(O)CCCC(=O)O` was run?
Answer: inactive

Question: How did the “activation” value turn out when `CC1(C)OC(=O)NC1=O` was run?
Answer: -32.9% [at 42.5 µM] (inactive)

Question: Which “activation” value does the source give for `Cc1ccc(C)c(OCCCC(C)(C)C(=O)O)c1` here?
Answer: -12.2% [at 42.5 µM] (inactive)

Question: For `CC(=O)OCCOC(C)=O`, which Potency is on record?
Answer: inactive

Question: For `CCC(=O)/C=C/C1C(C)=CCCC1(C)C` (stereo not given), which “activation” value is on record?
Answer: -8.92% (inactive)

Question: How did the Potency turn out when `CCCCC(C=O)CC` (stereo not given) was run?
Answer: inactive

Question: For `CCCCCCC=O`, which “activation” value is on record?
Answer: 0.937% (inactive)

Question: For `CCNc1cccc(C)c1`, which “activation” value is on record?
Answer: 2.96% (inactive)

Question: How did the “activation” value turn out when `c1ccc2cc(Nc3ccc(Nc4ccc5ccccc5c4)cc3)ccc2c1` was run?
Answer: 0.248% (inactive)

Question: Which “activation” value does the source give for `C/C=C1/CC2C=CC1C2` (stereo not given) here?
Answer: -5.2% (inactive)

Question: How did the Potency turn out when `Cc1cc(=O)[nH]c(C(C)C)n1` was run?
Answer: inactive
